This passage reports binding signal results from article PMC9911399, “Two distinct binding modes provide the RNA-binding protein RbFox with extraordinary sequence specificity”.

Substitutions are numbered along the chain they refer to; changes in the protein carry UniProt numbers. In all, about 16,000 sequences were measured (“ka relative to ugcaugu”: median about 0.096, highest 2% from about 0.35 on). What follows is part of a selection rich in the highest values, with near analogues and random picks from the rest.

To fix the notation:
T1: RBFOX1 RRM RbFoxmut (Fox-RRM*) (Homo sapiens, UniProt Q9NWB1 109-208, R118D;E147R;N151S;E152T)
T1 sequence: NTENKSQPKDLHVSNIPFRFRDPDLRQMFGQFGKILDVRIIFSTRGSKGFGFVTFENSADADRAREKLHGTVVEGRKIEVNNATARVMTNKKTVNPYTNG

B1: GACGGCA (DNA:RNA)
RNA: GGGAGACCGGAAUUCAGAUUGUCCGACGGCAUUAAAUCCCGUCGUAGCCACCA
DNA 1: CAATCTGAATTCCGGTCTCCC
DNA 2: TGGTGGCTACGACGGGATT
B2: AUUGGAU (DNA:RNA)
RNA: B1 RNA with G25A, A26U, C27U, C30A, A31U
DNA 1: CAATCTGAATTCCGGTCTCCC
DNA 2: TGGTGGCTACGACGGGATT
B3: CCCUGUG (DNA:RNA)
RNA: B1 RNA with G25C, A26C, G28U, C30U, A31G
DNA 1: CAATCTGAATTCCGGTCTCCC
DNA 2: TGGTGGCTACGACGGGATT
B4: UGUCCGU (DNA:RNA)
RNA: GGGAGACCGGAAUUCAGAUUGUCCUGUCCGUUUAAAUCCCGUCGUAGCCACCA
DNA 1: CAATCTGAATTCCGGTCTCCC
DNA 2: TGGTGGCTACGACGGGATT
B5: UGUGUGU (DNA:RNA)
RNA: B4 RNA with C28G, C29U
DNA 1: CAATCTGAATTCCGGTCTCCC
DNA 2: TGGTGGCTACGACGGGATT
B6: CUGUGUG (DNA:RNA)
RNA: B1 RNA with G25C, A26U, C27G, G28U, C30U, A31G
DNA 1: CAATCTGAATTCCGGTCTCCC
DNA 2: TGGTGGCTACGACGGGATT
B7: CUGUUUG (DNA:RNA)
RNA: GGGAGACCGGAAUUCAGAUUGUCCCUGUUUGUUAAAUCCCGUCGUAGCCACCA
DNA 1: CAATCTGAATTCCGGTCTCCC
DNA 2: TGGTGGCTACGACGGGATT
B8: CUGUGUU (DNA:RNA)
RNA: B7 RNA with U29G, G31U
DNA 1: CAATCTGAATTCCGGTCTCCC
DNA 2: TGGTGGCTACGACGGGATT
B9: ACCUGUG (DNA:RNA)
RNA: B7 RNA with C25A, U26C, G27C, U29G
DNA 1: CAATCTGAATTCCGGTCTCCC
DNA 2: TGGTGGCTACGACGGGATT
B10: UGUUUUU (DNA:RNA)
RNA: B4 RNA with C28U, C29U, G30U
DNA 1: CAATCTGAATTCCGGTCTCCC
DNA 2: TGGTGGCTACGACGGGATT
B11: UGUUUGU (DNA:RNA)
RNA: B4 RNA with C28U, C29U
DNA 1: CAATCTGAATTCCGGTCTCCC
DNA 2: TGGTGGCTACGACGGGATT
B12: CUGUCGU (DNA:RNA)
RNA: B7 RNA with U29C, U30G, G31U
DNA 1: CAATCTGAATTCCGGTCTCCC
DNA 2: TGGTGGCTACGACGGGATT
B13: UGUGUUU (DNA:RNA)
RNA: B4 RNA with C28G, C29U, G30U
DNA 1: CAATCTGAATTCCGGTCTCCC
DNA 2: TGGTGGCTACGACGGGATT
B14: CUGUUGU (DNA:RNA)
RNA: B7 RNA with U30G, G31U
DNA 1: CAATCTGAATTCCGGTCTCCC
DNA 2: TGGTGGCTACGACGGGATT
B15: AAGACCU (DNA:RNA)
RNA: B1 RNA with G25A, C27G, G28A, G29C, A31U
DNA 1: CAATCTGAATTCCGGTCTCCC
DNA 2: TGGTGGCTACGACGGGATT
B16: GACUUGG (DNA:RNA)
RNA: B7 RNA with C25G, U26A, G27C, U30G
DNA 1: CAATCTGAATTCCGGTCTCCC
DNA 2: TGGTGGCTACGACGGGATT
B17: CCCAUAU (DNA:RNA)
RNA: B7 RNA with U26C, G27C, U28A, U30A, G31U
DNA 1: CAATCTGAATTCCGGTCTCCC
DNA 2: TGGTGGCTACGACGGGATT
B18: UUCGAGC (DNA:RNA)
RNA: B1 RNA with G25U, A26U, G29A, C30G, A31C
DNA 1: CAATCTGAATTCCGGTCTCCC
DNA 2: TGGTGGCTACGACGGGATT
B19: GAAGACC (DNA:RNA)
RNA: B1 RNA with C27A, G29A, A31C
DNA 1: CAATCTGAATTCCGGTCTCCC
DNA 2: TGGTGGCTACGACGGGATT
B20: CAAUUUU (DNA:RNA)
RNA: B7 RNA with U26A, G27A, G31U
DNA 1: CAATCTGAATTCCGGTCTCCC
DNA 2: TGGTGGCTACGACGGGATT
B21: CUCUUGA (DNA:RNA)
RNA: B7 RNA with G27C, U30G, G31A
DNA 1: CAATCTGAATTCCGGTCTCCC
DNA 2: TGGTGGCTACGACGGGATT
B22: UUUGGCC (DNA:RNA)
RNA: B1 RNA with G25U, A26U, C27U, A31C
DNA 1: CAATCTGAATTCCGGTCTCCC
DNA 2: TGGTGGCTACGACGGGATT
B23: GACUCAA (DNA:RNA)
RNA: B1 RNA with G28U, G29C, C30A
DNA 1: CAATCTGAATTCCGGTCTCCC
DNA 2: TGGTGGCTACGACGGGATT
B24: UGUAGUG (DNA:RNA)
RNA: B4 RNA with C28A, C29G, G30U, U31G
DNA 1: CAATCTGAATTCCGGTCTCCC
DNA 2: TGGTGGCTACGACGGGATT
B25: UGUCGUG (DNA:RNA)
RNA: B4 RNA with C29G, G30U, U31G
DNA 1: CAATCTGAATTCCGGTCTCCC
DNA 2: TGGTGGCTACGACGGGATT
B26: UGUUGUG (DNA:RNA)
RNA: B7 RNA with C25U, U26G, G27U, U29G
DNA 1: CAATCTGAATTCCGGTCTCCC
DNA 2: TGGTGGCTACGACGGGATT
B27: UGUGUAG (DNA:RNA)
RNA: B4 RNA with C28G, C29U, G30A, U31G
DNA 1: CAATCTGAATTCCGGTCTCCC
DNA 2: TGGTGGCTACGACGGGATT
B28: UGUGUCU (DNA:RNA)
RNA: B4 RNA with C28G, C29U, G30C
DNA 1: CAATCTGAATTCCGGTCTCCC
DNA 2: TGGTGGCTACGACGGGATT
B29: UGUGUCG (DNA:RNA)
RNA: B4 RNA with C28G, C29U, G30C, U31G
DNA 1: CAATCTGAATTCCGGTCTCCC
DNA 2: TGGTGGCTACGACGGGATT
B30: CUGUGUC (DNA:RNA)
RNA: B7 RNA with U29G, G31C
DNA 1: CAATCTGAATTCCGGTCTCCC
DNA 2: TGGTGGCTACGACGGGATT
B31: UGUGUUG (DNA:RNA)
RNA: B7 RNA with C25U, U26G, G27U, U28G
DNA 1: CAATCTGAATTCCGGTCTCCC
DNA 2: TGGTGGCTACGACGGGATT
B32: CCCUGUC (DNA:RNA)
RNA: B7 RNA with U26C, G27C, U29G, G31C
DNA 1: CAATCTGAATTCCGGTCTCCC
DNA 2: TGGTGGCTACGACGGGATT

The target in this test is T1, RBFOX1 RRM RbFoxmut (Fox-RRM*). In words: EMSA; HiTS-Eq, 1 nM pool, 10 min; buffer printed only for the single-RNA assays: 10 mM Tris pH 7.5, 150 mM NaCl, 3.4 mM EDTA, 0.001% NP-40, 30 C. As to conditions: tags: His6 N-terminal (pET28a); label: 5' 32P. Put shortly: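 These values rest on relative association constants, computed from read-count changes of each RNA species versus the control reaction and normalised to the cognate motif. Reads came from free RNA recovered by 8% native PAGE after purified RbFox RRM (wild type or mutant) at increasing concentrations was equilibrated for 10 min in 50 µL with 1 nM of a 5′-radiolabelled pool with 7 randomized nucleotides and DNA-annealed flanks.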
For orientation: A gel shift assay detects complexes by their altered migration in electrophoresis.
In the case of B1, the binding signal was 0.149 KA relative to UGCAUGU.

Regarding B2, the binding signal is 0.0952 KA relative to UGCAUGU.

Consider B3, for which the binding signal was 0.138 KA relative to UGCAUGU.

As for B4, the binding signal was 0.147 KA relative to UGCAUGU.

For B5, the binding signal was 0.366 KA relative to UGCAUGU.

Take B6: the binding signal was 0.388 KA relative to UGCAUGU.

Regarding B7, the binding signal is 0.75 KA relative to UGCAUGU.

For the molecule B8, the binding signal was 0.14 KA relative to UGCAUGU.

In the case of B9, the binding signal is 0.139 KA relative to UGCAUGU.

As for B10, the binding signal was 0.0878 KA relative to UGCAUGU.

Regarding B11, the binding signal was 0.549 KA relative to UGCAUGU.

For B12, the binding signal was 0.138 KA relative to UGCAUGU.

As to B13, the binding signal is 0.115 KA relative to UGCAUGU.

For B14, the binding signal is 0.166 KA relative to UGCAUGU.

As to B15, the binding signal is 0.0678 KA relative to UGCAUGU.

For the molecule B16, the binding signal is 0.129 KA relative to UGCAUGU.

In the case of B17, the binding signal is 0.0892 KA relative to UGCAUGU.

With B18, the binding signal was 0.116 KA relative to UGCAUGU.

Consider B19, for which the binding signal is 0.0506 KA relative to UGCAUGU.

B20: the binding signal was 0.0669 KA relative to UGCAUGU.

Regarding B21, the binding signal was 0.107 KA relative to UGCAUGU.

Consider B22, for which the binding signal is 0.282 KA relative to UGCAUGU.

B23: the binding signal is 0.0967 KA relative to UGCAUGU.

Regarding B24, the binding signal is 0.682 KA relative to UGCAUGU.

With B25, the binding signal is 0.193 KA relative to UGCAUGU.

B26: the binding signal was 0.29 KA relative to UGCAUGU.

As to B27, the binding signal was 0.196 KA relative to UGCAUGU.

As for B28, the binding signal was 0.131 KA relative to UGCAUGU.

For B29, the binding signal is 0.253 KA relative to UGCAUGU.

As for B30, the binding signal was 0.436 KA relative to UGCAUGU.

Take B31: the binding signal was 0.383 KA relative to UGCAUGU.

As for B32, the binding signal is 0.194 KA relative to UGCAUGU.
